In PubChem BioAssay AID1259376 (The Scripps Research Institute Molecular Screening Center, 2018) one finds inhibition data, which are given here for 100 compounds.

In all, about 4,700 compounds went through this assay and about 360 (7.7%) were called active. Only a sample is shown. Unmarked numbers belong to inactive results.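 Rule for the calls: active = inhibition above a cutoff derived from the DMSO control wells (cut at about 30% in these data); inactive = the rest.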

A short description of the assay: AlphaScreen optical interference compounds, counter-screen for MITF inhibitor project, biochemical, triplicate (AID 1259376). As to conditions: LysRS AlphaScreen counterscreen, signal interference, at 2.6 µM, active compounds read high. Background: Alpha assays give light when donor and acceptor beads are brought close together.
In general, inhibition refers to the drop in the measured response relative to a control, in per cent. Take `CCN(C(=O)Cc1nc(N)n[nH]1)C1(C(=O)Nc2ccccc2)CCCCC1`: the inhibition is 100% (active).

Consider `COc1ccc(CNCC2CN(CC(C)C)CCO2)cc1` (stereo not given), for which the inhibition was 10.1%.

As to `COc1cc(N2CCOCC2)ccc1Nc1cc(Nc2ccccc2-n2cccn2)c(C(F)(F)F)cn1`, the inhibition was 8.51%.

Turning to `CCc1cccc(OCCOCCn2ccnc2)c1`, the inhibition is -2.1%.

In the case of `COc1ccc(OCCCC(=O)Oc2ccc(OC)cc2)cc1`, the inhibition was 3.96%.

On to `O=C(O)C1C2C=CC(O2)C1C(=O)Nc1nccs1` (stereo not given), for which the inhibition was 13.2%.

On to `COc1ccc(CN2CCN(Cc3cc(OC)ccc3OC)CC2)cc1`, for which the inhibition is -1.01%.

Take `O=C(c1ccccc1)N1CCN(C2CCCC2)CC1`: the inhibition was -2.61%.

With `N#Cc1ccc(/C=N/NC(=O)c2cc([N+](=O)[O-])cc([N+](=O)[O-])c2)cc1`, the inhibition was -2.55%.

`COc1cc(CN2CCN(Cc3ccc(Cl)cc3)CC2)c([N+](=O)[O-])cc1OC`: the inhibition is 4.12%.

Consider `O=[N+]([O-])c1ccccc1S(=O)(=O)N1CCN(C2Cc3ccccc3C2)CC1`, for which the inhibition was 15%.

Take `COc1cc(Nc2ncnc3c2nc(N2CCOCC2)n3C(C)C)cc(OC)c1OC`: the inhibition was 13.7%.

With `COc1ccc(CN2CCN(Cc3ccccc3C(F)(F)F)CC2)cc1OC`, the inhibition was 17.4%.

Consider `Cc1ccc(C(C)C)c(OCC#CCN2CCNCC2)c1`, for which the inhibition is 14.9%.

As for `COc1cccc(OC)c1C(=O)N1CCN(Cc2cccnc2)CC1`, the inhibition was 14.3%.

In the case of `O=C(CNCc1ccc(F)cc1)Nc1ccc(N2CCCC2)cc1`, the inhibition is 25.2%.

For `c1ccc(Oc2cccc(OCCCCn3cncn3)c2)cc1`, the inhibition is 0.8%.

As to `c1cc2c(cc1CN1CCN(C3CCCC3)CC1)OCO2`, the inhibition was 2.1%.

In the case of `COc1ccc(CN2CCN(Cc3ccccc3C)CC2)c(OC)c1OC`, the inhibition is -1.44%.

For the compound `CC1(C)CC(=O)C2=C(C1)Nc1ccccc1N(C(=O)Cc1ccccc1)C2c1ccc(-c2ccc([N+](=O)[O-])cc2)o1` (stereo not given), the inhibition is 15%.

As for `C=CCNCCOCCOc1cc(C)ccc1C(C)(C)C`, the inhibition was 15.9%.

`CCS(=O)(=O)N1CCN(C2CCCCC2C)CC1` (stereo not given): the inhibition is 7.29%.

As to `COc1cc2nc(-c3cccc(C(C)=O)c3)nc(N)c2cc1OC`, the inhibition is 13.2%.

For the compound `COc1ccc(OC)c(CN2CCN(Cc3ccc(Cl)cc3)CC2)c1`, the inhibition is 15.1%.

As for `CCCS(=O)(=O)N1CCN(Cc2cccc(Cl)c2)CC1`, the inhibition was 13.1%.

As for `CN1CCN(CCC(=O)N/N=C/c2ccsc2)CC1`, the inhibition was -5.86%.

Take `Clc1ccc(CN2CCN(CC3CC=CCC3)CC2)cc1` (stereo not given): the inhibition was 1.68%.

Consider `Fc1cccc(Cl)c1Cn1nnc(-c2ccncc2)n1`, for which the inhibition was 12.8%.

For the compound `c1ccc(CCCCNc2nccc(Nc3ccncn3)n2)cc1`, the inhibition was 9.16%.

`COc1ccc(C(=O)NCCN2CCN(c3nc4c(C)c(C)ccc4s3)CC2)cc1`: the inhibition is -2.39%.

Consider `O=C(CCC(=O)OCc1ccc(Cl)cc1)Nc1ccc([N+](=O)[O-])cc1`, for which the inhibition was 14.7%.

`COc1ccc(-c2nc(Nc3cc(OC)c(OC)c(OC)c3)c3[nH]cnc3n2)cc1`: the inhibition was 16.5%.

For the compound `Cc1nc2sc(C(c3ccccc3Cl)N3CCC4(CC3)OCCO4)c(O)n2n1` (stereo not given), the inhibition was 13.3%.

In the case of `N#Cc1ccc(OCC(=O)Nc2nc(-c3ccccn3)cs2)cc1`, the inhibition was 100% (active).

On to `CCN1CCN(CCCOc2ccc(C(C)=O)cc2OC)CC1`, for which the inhibition was 19.6%.

In the case of `COc1cc(CN2CCN(Cc3ccccc3Br)CC2)cc(OC)c1`, the inhibition was 9.78%.

With `COc1cc(CN2CCN(Cc3ccco3)CC2)c([N+](=O)[O-])cc1OC`, the inhibition is 13%.

On to `O=C(CNCc1cccnc1)Nc1ccc(C(=O)N2CCCCC2)cc1`, for which the inhibition is 8.3%.

Regarding `O=C(c1ccc2c(c1)C(=O)N(Cc1cccnc1)C2=O)c1ccc2c(c1)C(=O)N(Cc1cccnc1)C2=O`, the inhibition was 24.6%.

`COc1ccc(OC)c(CN2CCN(Cc3ccccc3OC)CC2)c1`: the inhibition is 18.2%.

For `CC1CCN(S(=O)(=O)c2ccc(Cl)c(C(=O)Nc3ccccc3[N+](=O)[O-])c2)CC1`, the inhibition was 14.3%.

On to `COc1cccc(CN2CCC(C(=O)NCCc3ccccc3)CC2)c1`, for which the inhibition is 13.6%.

Take `c1ccc(-c2ccccc2OCCNCCN2CCOCC2)cc1`: the inhibition is 24.1%.

Regarding `CCCS(=O)(=O)N1CCN(Cc2ccc(OC)c(OCc3ccccc3)c2)CC1`, the inhibition is 9.8%.

As for `CCNc1nc(NCC)nc(C(=O)O)n1`, the inhibition is 77% (active).

In the case of `CC(NCCCN1CCOCC1)C(=O)Nc1ccccc1` (stereo not given), the inhibition was 12.1%.

For the compound `Cc1ccc(NC(=O)COC(=O)CCC(=O)Nc2sc3c(c2C(N)=O)CCC3)cc1F`, the inhibition was 6.94%.

Take `COc1cccc(CN2CCN(Cc3ccc(C(F)(F)F)cc3)CC2)c1OC`: the inhibition was -5.41%.

Consider `COc1cccc(CN2CCN(CCCc3ccccc3)CC2CCO)c1` (stereo not given), for which the inhibition is -5.46%.

With `COc1ccc(C(=O)N2CCN(Cc3ccccc3C(F)(F)F)CC2)cc1OC`, the inhibition was 20.4%.

As for `O=[N+]([O-])c1ccc(OCc2nnc(SCCN3CCOCC3)n2-c2ccccc2)cc1`, the inhibition is -4.47%.

On to `CC(=O)NS(=O)(=O)c1ccc(-c2ccc(C=C(C#N)C#N)o2)cc1`, for which the inhibition is 3.05%.

As for `COC(=O)c1sc(NC(=O)c2ccccc2C)c(C#N)c1C`, the inhibition was -2.84%.

With `COc1cccc(OC)c1C(=O)N1CCN(Cc2ccccc2F)CC1`, the inhibition is 20.4%.

With `CN(CCC(=O)O)Cc1cccc(Cl)c1`, the inhibition was -6.2%.

In the case of `COc1cc(CN2CCN(Cc3cccnc3)CC2)cc(OC)c1OC`, the inhibition is 18.8%.

As for `C1=CC2CC1CC2CN1CCN(Cc2c[nH]c3ccccc23)CC1` (stereo not given), the inhibition was 2.75%.

Regarding `CCN(C(=O)Cc1nc(N)n[nH]1)C1(C(=O)Nc2ccc(C)cc2)CCCCC1`, the inhibition was 101% (active).

With `CCCCCCOC(=O)c1cc(C(=O)OCCCCCC)c(C)nc1C`, the inhibition was -5.97%.

In the case of `O=C(Nc1ccc(-c2ccncc2)c(C(F)(F)F)c1)C1COc2ccccc2O1` (stereo not given), the inhibition was 5.92%.

On to `COc1cccc(-c2ncnn2-c2sc3c(c2C#N)CCCCC3)c1`, for which the inhibition was 17.1%.

For the compound `CN1CCN(CCOCCOc2ccccc2Cl)CC1`, the inhibition is 11.5%.

For `COc1ccc(NC(=O)c2cc3n(n2)C(C(F)(F)F)CC(c2ccc(OC)c(OC)c2)N3)cc1OC` (stereo not given), the inhibition is -6.86%.

Consider `C[C@@H](OCc1ccccc1)[C@@H]1NC(=O)[C@H]2CN(C(=O)Nc3cccc(F)c3)CCN2C1=O`, for which the inhibition is 1.57%.

For the compound `CCOc1ccc(CN2CCN(C(=O)c3cccc(Cl)c3)CC2)cc1`, the inhibition was 0.05%.

In the case of `Cc1cnc(NCc2ccc3c(c2)OCO3)nc1Nc1ccccc1`, the inhibition is 7.89%.

For the compound `COc1ccc(CN2CCN(Cc3cccnc3)CC2)cc1OCc1ccccc1`, the inhibition is 10.3%.

Consider `CCN(CC)CC(=O)Nc1c2c(nc3ccccc13)N(c1cccc(C)c1)CC2`, for which the inhibition was 1.32%.

As for `COc1cccc(/C=C(\C#N)c2nc3ccccc3[nH]2)c1OCc1ccc(Cl)cc1Cl`, the inhibition was 0.18%.

On to `CC(C)(C)n1nnnc1C(c1ccc2ncccc2c1)N1CCSCC1` (stereo not given), for which the inhibition was 30.7% (active).

In the case of `COc1ccc(COCC(O)CNCC(C)(C)CN(C)C)cc1OC` (stereo not given), the inhibition was 3.11%.

On to `CN1CCC(N2CCN(c3ccccc3Cl)CC2)CC1`, for which the inhibition was 14.1%.

As for `Cc1cccc(CSc2n[nH]c(=O)[nH]c2=O)c1`, the inhibition was -7.01%.

As to `CCC(C)NCCOCCOc1cc(C)cc(C)c1C` (stereo not given), the inhibition was -2.01%.

With `CCCS(=O)(=O)N1CCN(Cc2ccccc2Br)CC1`, the inhibition was 13.6%.

With `CC1CCCCC1NC(=O)CSc1nnc(-c2ccncc2)n1CCCN(C)C` (stereo not given), the inhibition is 14.7%.

On to `COc1ccc2c(c1)CC(c1nc(Nc3ccc4cnccc4c3)c3ccccc3n1)CO2` (stereo not given), for which the inhibition was 8.8%.

On to `O=C(c1cccc(Cl)c1)N1CCN(Cc2cccnc2)CC1`, for which the inhibition was 7.21%.

With `Cc1cccnc1NC(=O)CSc1nnc(COc2ccc(C(C)C)cc2)n1C`, the inhibition is 9.54%.

On to `CCN1CCN(CCOCCOc2ccccc2OCc2ccccc2)CC1`, for which the inhibition is 9.59%.

Take `Cc1cc(NC(=O)CSc2ccc(-c3ccccn3)nn2)no1`: the inhibition is 93.4% (active).

Consider `COc1ccc(C(=O)COC(=O)CNS(=O)(=O)/C=C/c2ccc(C)cc2)cc1OC`, for which the inhibition was 5.32%.

Take `CCN1CCN(CC(O)COc2cccc(C(=O)OC)c2)CC1` (stereo not given): the inhibition is -1.14%.

In the case of `Cc1ccccc1NC(=O)NCCOc1cc(N2CCCC2)ncn1`, the inhibition is 13.1%.

For `Cc1cc(C(C)(C)C)ccc1OCCN1CCNCC1`, the inhibition is -9.28%.

For `C=CCc1cc(C)ccc1OCCCn1ccnc1`, the inhibition was 7.18%.

For the compound `COc1ccc(CN2CCN(Cc3cc(OC)c(OC)c(OC)c3)CC2)cc1`, the inhibition is 14.7%.

Take `COc1ccccc1CN1CC(C)OC(C)C1` (stereo not given): the inhibition is 3.15%.

Take `COc1cccc(C(=O)N2CCN(Cc3cc(OC)c(OC)cc3OC)CC2)c1`: the inhibition was 7.33%.

On to `CCN1CCN(CC(=O)N/N=C/c2cccc(Cl)c2)CC1`, for which the inhibition was 3.65%.

Regarding `COc1cc(CN2CCN(Cc3ccc(C)cc3)CC2)c([N+](=O)[O-])cc1OC`, the inhibition is 13.5%.

Take `COC(=O)CSc1nc(C2CC2)nc2ccccc12`: the inhibition is 9%.

Turning to `Clc1cccc(CN2CCN(C3CCCC3)CC2)c1`, the inhibition was 9.81%.

With `CC(C)(C)NCCOCCOc1ccc(Cl)c(Cl)c1`, the inhibition was 9.65%.

On to `Cc1ccc(CN2CCN(Cc3ccncc3)CC2)cc1`, for which the inhibition was 16.6%.

In the case of `CN(C)CC(C)(C)CNCc1nnc(-c2ccccc2)o1`, the inhibition was -0.68%.

For the compound `COc1cccc(CN2CCN(C/C=C/c3ccccc3)CC2)c1OC`, the inhibition was 5.04%.

In the case of `CS(=O)(=O)N1CCN(Cc2cccc(Cl)c2)CC1`, the inhibition is -4.82%.

With `Cc1nc(NC(=O)c2cc(Br)ccc2Cl)sc1C`, the inhibition was 12.2%.

As for `Fc1ccc(CN2CCN(C3CCCC3)CC2)cc1`, the inhibition is 5.37%.
